The record followed here is article PMC8384837, “Expanding the binding specificity for RNA recognition by a PUF domain”.

Common to all, as to test: yeast three-hybrid, YBZ-1, SC-Leu-His + 0.5 mM 3-AT, 4 days
Details in all cases: tags: N-Gal4 AD-HA kept; label: inside an RPR1-promoter hybrid RNA with tandem MS2 sites; ssRNA

Experiment [1] deals with PUM1 PUF domain R5-NQR (Homo sapiens, UniProt Q14671 828-1176, C1007N;R1008Q;Q1011R). The method, boiled down: (§1)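 Repeat regions from input (SC-Leu) and selection (SC-Leu-His + 0.5 mM 3-AT) plates were PCR-amplified and Illumina-sequenced after four days of growth. The cells were strain YBZ-1 with a LexA–MS2 coat fusion and a HIS3 reporter, co-expressing Pumilio-1 PUF domain libraries and matching RNA elements from a centromeric plasmid. The interaction score is the log change in variant frequency from input to selection, taken in log2 with a pseudocount of 1 for absent variants.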

The target of experiment [2] is PUM1 PUF domain R5-FNL (Homo sapiens, UniProt Q14671 828-1176, C1007F;R1008N;Q1011L). In a few lines: as §1
The target in experiment [3] is PUM1 PUF domain R1-RLS (Homo sapiens, UniProt Q14671 828-1176, S863R;R864L;Q867S). In a few lines:
as §1

Experiment [4] addresses PUM1 PUF domain R3-TYF (Homo sapiens, UniProt Q14671 828-1176, C935T;R936Y;Q939F). The method, boiled down:
as §1

Experiment [5] deals with PUM1 PUF domain R4-NNA (Homo sapiens, UniProt Q14671 828-1176, H972N;Q975A). The method, boiled down:
as §1

Experiment [6] addresses PUM1 PUF domain R5-EYR (Homo sapiens, UniProt Q14671 828-1176, C1007E;R1008Y;Q1011R). The method, boiled down: as §1
The target of experiment [7] is PUM1 PUF domain R3-MWH (Homo sapiens, UniProt Q14671 828-1176, C935M;R936W;Q939H). The method, boiled down:
as §1

“GGCUAGAACUAGUGGAUCCCCCGGCGCCCGGCGGCUCGAGCCCGGGUAAGUGUUAAUAGUCUGCAUGCCGCCGGGCGCCAUGCCUGCAGGUCGACUCUAGAAAACAUG”: the binding signal in experiment [1] was 4.88 log2 enrichment (interaction score); in experiment [2], 3.47 log2 enrichment (interaction score).
As to “GGCUAGAACUAGUGGAUCCCCCGGCGCCCGGCGGCUCGAGCCCGGGUAAGUGUCAAUAGUCUGCAUGCCGCCGGGCGCCAUGCCUGCAGGUCGACUCUAGAAAACAUG”, the binding signal in experiment [1] is 4.31 log2 enrichment (interaction score).
Take “GGCUAGAACUAGUGGAUCCCCCGGCGCCCGGCGGCUCGAGCCCGGGUAAGUGUAAAUUGUCUGCAUGCCGCCGGGCGCCAUGCCUGCAGGUCGACUCUAGAAAACAUG”: in experiment [3], the binding signal is 2.64 log2 enrichment (interaction score).
On to “GGCUAGAACUAGUGGAUCCCCCGGCGCCCGGCGGCUCGAGCCCGGGUAAGUGUAAAUCGUCUGCAUGCCGCCGGGCGCCAUGCCUGCAGGUCGACUCUAGAAAACAUG”, for which the binding signal in experiment [3] is 1.22 log2 enrichment (interaction score).
In the case of “GGCUAGAACUAGUGGAUCCCCCGGCGCCCGGCGGCUCGAGCCCGGGUAAGUGUAAAUAGUCUGCAUGCCGCCGGGCGCCAUGCCUGCAGGUCGACUCUAGAAAACAUG”, the binding signal is 6.49 log2 enrichment (interaction score) in experiment [4], 2.12 log2 enrichment (interaction score) in experiment [5], 5.2 log2 enrichment (interaction score) in experiment [6] and 2.6 log2 enrichment (interaction score) in experiment [7].
In the case of “GGCUAGAACUAGUGGAUCCCCCGGCGCCCGGCGGCUCGAGCCCGGGUAAGUGUAUAUAGUCUGCAUGCCGCCGGGCGCCAUGCCUGCAGGUCGACUCUAGAAAACAUG”, the binding signal in experiment [5] is 4.34 log2 enrichment (interaction score).
